High-throughput results from PubChem BioAssay.
PLCb3 inh: blocks human PLC-beta3 enzyme activity | Q01970 | Purified PLC-beta3, fluorogenic substrate, fluorescence | inhibition, % at 12.2 µM | 370,000 tested, 0.18% active;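 also: 0% = median of compound wells on plate and 100% = full blocker control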
UHRF1 binding: UHRF1 methyl-DNA binding inhibition; Q96T88; UHRF1 binding to methylated oligo, TR-FRET; inhibition, % at 4.4 µM; 370,000 tested, 0.75% active; AID 687016; in the data active = inhibition above about 21%;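 also: UHRF1 SRA domain binding a hemimethylated CpG hairpin DNA probe; 0% = median of test compound wells and 100% = reference inhibitor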
PLCg1 inh: PLC-gamma1 (human) inhibition, primary screen; 370,000 tested, 0.84% active; purified PLC-gamma1, fluorogenic substrate, fluorescence; inhibition, % at 12.2 µM; in the data active = inhibition above about 9.5%
LEDGF integ inh: blocks HIV-1 LEDGF/p75-dependent DNA integration. TR-FRET IN-LEDGF/p75 DNA integration, Eu/Cy5. inhibition, % at 3.7 µM. 370,000 tested, 0.64% active. AID 743269;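 active = inhibition above the screen-wide mean plus 3 SD, cut at about 13% in these data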;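 also: signal is the Cy5 over europium emission ratio at 671 and 618 nm; 0% = plate median of compound wells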
MBD2 DNA inh: MBD2-methylated oligo binding inhibition; Q9UBB5; TR-FRET, MBD2 binding to methylated oligonucleotide; inhibition, % at 4.4 µM; 370,000 tested, 0.31% active; AID 686964; in the data active = inhibition above about 13%
Target sequence (Q9UBB5 whole entry, looked up): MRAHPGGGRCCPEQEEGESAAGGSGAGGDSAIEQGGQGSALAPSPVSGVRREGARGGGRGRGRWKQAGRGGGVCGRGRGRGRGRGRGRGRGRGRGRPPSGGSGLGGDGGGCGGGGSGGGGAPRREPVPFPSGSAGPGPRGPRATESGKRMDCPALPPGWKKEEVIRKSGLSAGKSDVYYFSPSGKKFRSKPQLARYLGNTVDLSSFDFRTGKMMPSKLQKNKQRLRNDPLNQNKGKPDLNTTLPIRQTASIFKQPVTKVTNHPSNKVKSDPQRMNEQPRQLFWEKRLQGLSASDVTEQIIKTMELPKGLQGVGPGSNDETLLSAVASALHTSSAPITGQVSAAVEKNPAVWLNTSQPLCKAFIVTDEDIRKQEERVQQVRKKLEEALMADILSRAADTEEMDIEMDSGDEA
PLCgamma1 ctr: counter-screen for PLC-beta3 inhibitors: inhibitors of human PLC-gamma1. shares compounds with PLCg1 inh. purified PLC-gamma1, fluorogenic substrate, fluorescence. inhibition, % at 12.3 µM. 3,300 tested, 3.1% active; in the data active = inhibition above about 9.5%
PLCbeta3 conf: confirmation of human PLC-beta3 inhibitors; shares compounds with PLCg1 inh; purified PLC-beta3, fluorogenic substrate fluorescence; inhibition, % at 12.3 µM; 3,300 tested, 1% active; AID 743261
* = called active by the depositor. Rows were chosen to be rich in hits. Some 2.4% of all compounds tested hit in one or more screens of this group. Rule as the data show it, unless noted: active = inhibition above about 11%; inactive = the rest.

What do the screens show for `Nc1nnnn1/N=C\c1ccc(Cl)c([N+](=O)[O-])c1`?
PLCb3 inh: 1; UHRF1 binding: -4; PLCg1 inh: 1; LEDGF integ inh: -1; MBD2 DNA inh: -1

How did O=C(CN1CCCC1)Nc1cccc(Cl)c1 do in these assays?
PLCb3 inh: 6; UHRF1 binding: 2; PLCg1 inh: 3; LEDGF integ inh: 0; MBD2 DNA inh: 3

What do the screens show for `CCOC(=O)C(NC(=O)CC)(Nc1ccccc1)C(F)(F)F` (stereo not drawn)?
PLCb3 inh: 11*; UHRF1 binding: 3; PLCg1 inh: 14*; LEDGF integ inh: 0; MBD2 DNA inh: 2; PLCgamma1 ctr: -5; PLCbeta3 conf: 1

What do the screens show for `O=S(=O)(NCCCCNS(=O)(=O)c1ccc(F)cc1)c1ccc(F)cc1`?
PLCb3 inh: -2; UHRF1 binding: 0; PLCg1 inh: 1; LEDGF integ inh: 3; MBD2 DNA inh: -3

Results for O=C(N/N=C/c1ccc(OC(=O)c2cccs2)cc1)c1ccc(F)cc1 ?
PLCb3 inh: 11*; UHRF1 binding: 9; PLCg1 inh: 10*; LEDGF integ inh: 2; MBD2 DNA inh: 1; PLCgamma1 ctr: -1; PLCbeta3 conf: 5

Results for Fc1cc(F)cc(NC(=S)NN2CCOCC2)c1 ?
PLCb3 inh: 8; UHRF1 binding: 2; PLCg1 inh: 11*; LEDGF integ inh: 0; MBD2 DNA inh: -7; PLCgamma1 ctr: 0; PLCbeta3 conf: 0

What do the screens show for `COCCN1Cc2cc(C(=O)OC)c3c(c2C1=O)c1cc(F)ccc1n3C(=O)c1ccccc1`?
PLCb3 inh: -34; UHRF1 binding: -2; PLCg1 inh: -27; LEDGF integ inh: 0; MBD2 DNA inh: -5

How did O=C(OC12CCCN(C1)/C(=C/c1ccc(Cl)cc1)C2)c1ccc(F)cc1 (stereo not drawn) do in these assays?
PLCb3 inh: 1; UHRF1 binding: -1; PLCg1 inh: -1; LEDGF integ inh: -2; MBD2 DNA inh: -3

How did O=C1N2Cc3ccccc3C2CS(=O)(=O)N1Cc1ccccc1 (stereo not drawn) do in these assays?
PLCb3 inh: -1; UHRF1 binding: -1; PLCg1 inh: 0; LEDGF integ inh: 0; MBD2 DNA inh: -1

What do the screens show for `O=C(CSc1nnc(-c2cccnc2)n1Cc1ccco1)Nc1ccc(F)cc1Cl`?
PLCb3 inh: -1; UHRF1 binding: 0; PLCg1 inh: -1; LEDGF integ inh: -2; MBD2 DNA inh: 3

How did CC1(C(=O)Nc2cccc(NS(C)(=O)=O)c2)Cc2c(-c3ccc(C(N)=O)cc3)ccnc2O1 (stereo not drawn) do in these assays?
PLCb3 inh: 6; UHRF1 binding: 4; PLCg1 inh: 10*; LEDGF integ inh: 3; MBD2 DNA inh: -6; PLCgamma1 ctr: 7; PLCbeta3 conf: 2

Results for CN1CCN(C(=O)/C(=C/c2ccccc2)c2ccccc2)CC1 ?
PLCb3 inh: 9; UHRF1 binding: 3; PLCg1 inh: 9.8*; LEDGF integ inh: 0; MBD2 DNA inh: -1; PLCgamma1 ctr: -6; PLCbeta3 conf: -1

How did CC(C)(C)OC(=O)C[C@H]1C/C=C\C[C@@H](CC(=O)N(CCO)Cc2ccccc2)C(=O)N2CCC[C@H]2COC1=O do in these assays?
PLCb3 inh: 2; UHRF1 binding: 1; PLCg1 inh: 2; LEDGF integ inh: 5; MBD2 DNA inh: -7

Results for CCN1C/C(=C\c2cccc([N+](=O)[O-])c2)C(=O)/C(=C/c2cccc([N+](=O)[O-])c2)C1 ?
PLCb3 inh: 6; UHRF1 binding: -1; PLCg1 inh: 12*; LEDGF integ inh: 1; MBD2 DNA inh: -5; PLCgamma1 ctr: 1; PLCbeta3 conf: 0

Results for O=C(Nc1ccc(Br)cc1)OCCN1CCCC12CCC(c1ccccc1)CC2 (stereo not drawn) ?
PLCb3 inh: -4; UHRF1 binding: -1; PLCg1 inh: 2; LEDGF integ inh: -5; MBD2 DNA inh: 0

What do the screens show for `Cc1ccc(C(=O)CSc2nnnn2-c2ccccc2)o1`?
PLCb3 inh: -1; UHRF1 binding: 7; PLCg1 inh: 11*; LEDGF integ inh: 2; MBD2 DNA inh: 4; PLCgamma1 ctr: -5; PLCbeta3 conf: 1

What do the screens show for `COC(=O)C1CN(Cc2cn(Cc3ccc(C)cc3)nn2)CCS(=O)(=O)N1Cc1ccc(C)cc1` (stereo not drawn)?
PLCb3 inh: 3; UHRF1 binding: 15; PLCg1 inh: 8; LEDGF integ inh: 6; MBD2 DNA inh: 10

What do the screens show for `COc1cccc(-c2noc(C3CCCN(S(=O)(=O)c4cccc(Cl)c4C)C3)n2)c1` (stereo not drawn)?
PLCb3 inh: 1; UHRF1 binding: 3; PLCg1 inh: 12*; LEDGF integ inh: 5; MBD2 DNA inh: 0; PLCgamma1 ctr: -2; PLCbeta3 conf: 1

What do the screens show for `Cc1ccc(NC(=O)OC2CC3CC2[C@H]2CCCCN2C3)cc1` (stereo partly drawn)?
PLCb3 inh: -1; UHRF1 binding: 0; PLCg1 inh: -3; LEDGF integ inh: -1; MBD2 DNA inh: -2

What do the screens show for `Cc1cc(NC(=O)COc2ccccc2C(N)=O)no1`?
PLCb3 inh: 4; UHRF1 binding: 1; PLCg1 inh: 9.5*; LEDGF integ inh: 5; MBD2 DNA inh: 6; PLCgamma1 ctr: -1; PLCbeta3 conf: 4

What do the screens show for `Cc1ccccc1S(=O)(=O)Nc1cccnc1`?
PLCb3 inh: 1; UHRF1 binding: 0; PLCg1 inh: 0; LEDGF integ inh: -2; MBD2 DNA inh: 1

Results for Cc1ccc(C(=O)NCC(=O)NCC(=O)OCC(=O)c2ccc(F)cc2)cc1 ?
PLCb3 inh: -11; UHRF1 binding: 6; PLCg1 inh: 13*; LEDGF integ inh: -4; MBD2 DNA inh: 1; PLCgamma1 ctr: -5; PLCbeta3 conf: -2

What do the screens show for `COC(=O)C/C=C/[C@@H](C)[C@H](NC(=O)OCC(Cl)(Cl)Cl)c1ccc(-c2ccccc2)cc1`?
PLCb3 inh: -2; UHRF1 binding: 0; PLCg1 inh: -1; LEDGF integ inh: -6; MBD2 DNA inh: 0

How did COc1ccc(-c2c(Cc3ccccc3)nc(NC(=O)c3ccccc3)n2C)cc1 do in these assays?
PLCb3 inh: -12; UHRF1 binding: 0; PLCg1 inh: -5; LEDGF integ inh: 13; MBD2 DNA inh: 3

Results for O=C(CCC(=O)OCc1ccc([N+](=O)[O-])cc1)Nc1ccc(F)cc1 ?
PLCb3 inh: 10; UHRF1 binding: 4; PLCg1 inh: 10*; LEDGF integ inh: 5; MBD2 DNA inh: 3; PLCgamma1 ctr: -2; PLCbeta3 conf: 1

Results for COC(=O)C1=C(O)/C(=C\c2ccc(CNC(=O)C(=O)Nc3ccc(C)cc3)o2)N=C1C ?
PLCb3 inh: -12; UHRF1 binding: 0; PLCg1 inh: -10; LEDGF integ inh: 2; MBD2 DNA inh: 2
